# Data reported in PubChem BioAssay (NCI).
# About 83,000 compounds went through this panel and 20% of them were active in at least one assay; those are over-represented in the sample as a whole.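 Compound tested at a single concentration for 48 hours in 96-well plates; a percent growth value below 10 was scored as active.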 Unmarked numbers belong to inactive results. Calls of active or inactive are those of the source. Where a SMILES comes first, the peptide text is derived from it. Bridges are numbered along the chain shown (N, C = ends). [ ]: non-standard residue; d: D form. The star is where a group is joined. ξ: configuration not given here. ξNMePhe(4-NMe2) = CNC(Cc1ccc(N(C)C)cc1)C(=O)O; Picolinoyl(3-OH) = O=C(c1ncccc1O)*; ξPip(4-oxo) = O=C1CCNC(C(=O)O)C1; Phg = N[CH](C(=O)O)c1ccccc1; Abu = CC[CH](N)C(=O)O
# Legend:
# Test in all cases: NCI-60 one-dose screen, 48 h (100 = growth as untreated, 0 = no growth, -100 = all killed)
# HCT-15 colon = conditions: 10 µM
# HT29 colon = conditions: 10 µM
# SNB-75 CNS = conditions: 10 µM
# SNB-19 CNS = conditions: 10 µM
# U251 CNS = conditions: 10 µM
# PC-3 prostate = conditions: 10 µM
# SK-MEL-5 melanoma = conditions: 10 µM
# UACC-62 melanoma = conditions: 10 µM unless noted
# LOX IMVI melanoma = conditions: 10 µM
# SK-MEL-28 melanoma = conditions: 10 µM
Structure (SMILES),growth (HCT-15 colon),growth (HT29 colon),growth (SNB-75 CNS),growth (SNB-19 CNS),growth (U251 CNS),growth (PC-3 prostate),growth (SK-MEL-5 melanoma),growth (UACC-62 melanoma),growth (LOX IMVI melanoma),growth (SK-MEL-28 melanoma)
Cc1cc(C(C)(C)C)cc(C)c1Br,109%,113%,94.6%,106%,113%,75.3%,111%,108%,96.1%,109%
Cc1cc(=O)[nH]c(NN=C2CCCC2)n1,106%,107%,89.1%,108%,120%,80.7%,115%,100%,110%,113%
Nc1ccc(N=Nc2ccc(S(=O)(=O)O)cc2)c2ccccc12,99.9%,107%,81.6%,106%,98.9%,87.4%,94.4%,90.7%,100%,103%
CCC1NC(=O)C(NC(=O)c2ncccc2O)C(C)OC(=O)C(c2ccccc2)NC(=O)C2CC(=O)CCN2C(=O)C(Cc2ccc(N(C)C)cc2)N(C)C(=O)C2CCCN2C1=O (configuration not stated) (tested in a mixture with another compound) ({Picolinoyl(3-OH)}-T[Abu]P[ξNMePhe(4-NMe2)][ξPip(4-oxo)][Phg]; ester 1-C; configuration not given here),79.3%,43.6%,45.4%,78.4%,64.9%,55.5%,-21.7% (active),50.9%,49.2%,–
Oc1ccc2c(c1)OCC1(O)Cc3cc(O)c(O)cc3C21 (configuration not stated),80.6%,92.4%,22.8%,117%,90.7%,69.5%,95.5%,91.5%,98.2%,–
CNC(=O)c1ccccc1CC1(O)c2ccccc2Oc2ccccc21,44.6%,7.73% (active),58.3%,93%,47.8%,35.3%,41.9%,43.6%,57.9%,63.8%
CC(=O)NCc1cc(C)c(C)cc1C,105%,97.2%,87.9%,109%,97.9%,93.5%,104%,109%,98.6%,103%
Cc1ccc(C(=O)N/N=C/c2ccc3c(c2)OCO3)cc1,91.6%,104%,95.8%,96.7%,101%,82.8%,100%,76.3%,89.1%,107%
CO[C@H]1C[C@@H]2CC[C@@H](C)[C@@](O)(O2)C(=O)C(=O)N2CCCC[C@H]2C(=O)O[C@H]([C@H](C)C[C@@H]2CC[C@@H](O)[C@H](OC)C2)CC(=O)[C@H](C)C=C(C)[C@@H](O)[C@@H](OC)C(=O)[C@H](C)C[C@H](C)/C=C/C=C/C=C1C,42.7%,45.3%,13.3%,46.2%,51.8%,44%,24.8%,43.8%,51.9%,–
O=C1C=CC2=C3c4cc(O)c(O)cc4CC3(O)COC2=C1O (configuration not stated),105%,100%,88%,104%,105%,93.7%,138%,98.1%,99.2%,119%
O=C1C=C(O)C(=O)C=C1O,107%,105%,95.1%,104%,104%,101%,114%,102%,98.9%,114%
CC(=Nc1ccccc1)C1=C(O)C(Cc2cccc(F)c2)NC1=O (configuration not stated),8.21% (active),-12.1% (active),78.3%,36.2%,10.8%,19.2%,1.57% (active),32.9%,5.05% (active),63.5%
CC1CCC2C(C)(C)C3CC12CC1OC13C (configuration not stated),97.7%,107%,97.5%,102%,102%,99.5%,96.9%,103%,98.3%,103%
Cc1cc(Cc2cc(C)c(N)cc2N)c(N)cc1N,103%,95.9%,91.4%,96.3%,88.9%,85.4%,91.9%,95.5%,87.3%,112%
CN1C(=O)CN2CCc3ccccc3C2c2cc(Cl)ccc21 (configuration not stated),89.7%,108%,96.1%,96.7%,103%,94.7%,91.5%,78.7%,94.7%,-89.5% (active)
